HIF-2a inh – HIF-2a inhibition | 786-0 RCC cells HIF-2a reporter, luciferase luminescence, overnight | inhibition, % at 18.8 µM | 0.72% of 360,000 active;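 active = inhibition of the luminescence signal of 40% or more relative to plate controls, in a single-dose primary screen at 18.75 µM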
Peg3 promoter – reduces Peg3 promoter-driven luciferase expression in HeLa; HeLa PEG-Prom luciferase reporter, luminescence, overnight; 1.7% of 360,000 active; inhibition, % at 20 µM;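 active = inhibition of at least 50% at 20 µM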
CF NFkB inh – cystic fibrosis NF-kB activation inhibition; 0.86% of 360,000 active; KKLEB NF-kB-GFP reporter, PAF-induced, GFP fluorescence overnight; inhibition, % at 5 µM;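 active = at least 50% inhibition at 5 µM, scaled per plate between neutral and stimulator controls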;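 note: PAF is a Pseudomonas aeruginosa culture filtrate used as stimulus; plate controls were PAF-stimulated DMSO wells for no effect and unstimulated DMSO wells for full effect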
ABHD5 PLIN5 PPI – blocks binding of human ABHD5 to perilipin-5 | Q00G26+Q8WTS1 | Split G. princeps luciferase complementation, luminescence, 4 h | inhibition, % at 4 µM | 0.78% of 360,000 active | AID 602281;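 active = inhibition above the mean inhibition across every tested compound plus 3 SD, cut at about 22% in these data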;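 note: 0% = DMSO only wells and the 100% control is not disclosed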
Target sequence (Q00G26 whole entry, looked up): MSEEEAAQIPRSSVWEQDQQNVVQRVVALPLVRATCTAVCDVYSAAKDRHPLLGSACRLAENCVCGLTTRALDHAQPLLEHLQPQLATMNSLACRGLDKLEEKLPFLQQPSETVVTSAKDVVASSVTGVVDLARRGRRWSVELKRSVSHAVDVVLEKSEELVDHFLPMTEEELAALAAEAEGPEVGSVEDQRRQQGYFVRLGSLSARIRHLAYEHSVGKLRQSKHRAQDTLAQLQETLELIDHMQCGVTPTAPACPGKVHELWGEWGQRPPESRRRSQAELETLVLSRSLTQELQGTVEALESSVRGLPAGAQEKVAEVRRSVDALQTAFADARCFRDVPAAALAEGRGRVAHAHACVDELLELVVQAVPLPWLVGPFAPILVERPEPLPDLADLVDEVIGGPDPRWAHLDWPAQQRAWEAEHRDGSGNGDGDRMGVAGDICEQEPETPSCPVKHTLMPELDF
Target sequence (Q8WTS1 whole entry, looked up): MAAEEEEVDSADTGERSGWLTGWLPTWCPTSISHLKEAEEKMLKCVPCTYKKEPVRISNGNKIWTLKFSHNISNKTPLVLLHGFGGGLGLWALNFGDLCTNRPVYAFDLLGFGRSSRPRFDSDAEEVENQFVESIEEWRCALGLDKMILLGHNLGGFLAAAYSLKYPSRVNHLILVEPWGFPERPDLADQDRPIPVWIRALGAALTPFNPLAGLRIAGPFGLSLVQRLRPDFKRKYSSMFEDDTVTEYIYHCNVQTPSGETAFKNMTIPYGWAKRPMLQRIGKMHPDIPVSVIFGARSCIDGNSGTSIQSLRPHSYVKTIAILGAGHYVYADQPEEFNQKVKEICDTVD
Mdm2 MdmX PPI – inhibitors of human Mdm2/MdmX interaction | O15151+Q00987 | SaOS-2 split-luciferase Mdm2/MdmX complementation, luminescence | inhibition, % at 8 µM | 3% of 330,000 active | AID 485346;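 active = inhibition of at least 50% at 8 µM in the primary screen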
KKLEB tox – counter-screen for CF NF-kB inhibitors: cytotoxicity; KKLEB CF airway cells viability, ATPlite luminescence, overnight; stronger effect = lower value; cells stimulated with P. aeruginosa culture filtrate; activity change (cytotoxicity), % at 5 µM; 0.36% of 360,000 active;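 active = corrected activity change at or below -50% at 5 µM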
Mdm2 MdmX conf – human Mdm2/MdmX binding inhibition, confirmed; shares compounds with Mdm2 MdmX PPI; luminescent assay; inhibition, % at 8 µM; 55% of 10,000 active; in the data active = inhibition above about 40%
Full FLuc ctr – counter-screen for Mdm2/MdmX inhibitors: full-length luciferase | inhibition, % at 8 µM | SaOS-2 full-length luciferase counterscreen, luminescence | shares compounds with Mdm2 MdmX PPI | 77% of 6,200 active | AID 504607;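 active = mean inhibition at 8 µM reaching about 37%, which flags the compound as non-specific, limit read from the data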;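 note: p53-null SaOS-2 cells with luciferase driven by a doxycycline-inducible promoter; compound on cells about two nights before reading with doxycycline added after day one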
* marks the source's active call; other numbers are inactive results. The list is not random: actives were taken first. Their share in the collection is about 4.6%.

For CS(=O)(=O)c1ccc(C(=O)OCC(=O)NC(=O)C2COc3ccccc3O2)cc1[N+](=O)[O-] (configuration not stated) the results were HIF-2a inh 1, Peg3 promoter 8, CF NFkB inh 8, ABHD5 PLIN5 PPI 4, Mdm2 MdmX PPI 51*, KKLEB tox 24 and Mdm2 MdmX conf 26.
For Cc1ccc(-n2cc(CN3CCC(CO)(Cc4cccc(C(F)(F)F)c4)CC3)cn2)cc1 the results were HIF-2a inh 7, Peg3 promoter 108*, CF NFkB inh 19, ABHD5 PLIN5 PPI 12, Mdm2 MdmX PPI 84*, KKLEB tox -25, Mdm2 MdmX conf 48* and Full FLuc ctr 69*.
For CCC(c1nnc(SCC(=O)NC2CCCCC2)n1Cc1ccccc1)N(C)C (configuration not stated) the results were HIF-2a inh 1, Peg3 promoter 17, CF NFkB inh 1, ABHD5 PLIN5 PPI 6, Mdm2 MdmX PPI 10 and KKLEB tox -4.
COc1cccc(Cn2c(-c3nonc3N)nc3ccccc32)c1 was read as HIF-2a inh -6, Peg3 promoter 8, CF NFkB inh 13, ABHD5 PLIN5 PPI -10, Mdm2 MdmX PPI 54*, KKLEB tox -10, Mdm2 MdmX conf 56* and Full FLuc ctr 70*.
Cc1ccc(C(=O)N2CCN(c3ccc([N+](=O)[O-])cc3)CC2)o1 was read as HIF-2a inh 15, Peg3 promoter 10, CF NFkB inh 0, ABHD5 PLIN5 PPI 4, Mdm2 MdmX PPI 13 and KKLEB tox 3.
Screening O=C(NCCO)c1cc2c([nH]c3ccccc32)c(-c2ccccc2)n1 returned HIF-2a inh -41, Peg3 promoter -7, CF NFkB inh -30, ABHD5 PLIN5 PPI -3, Mdm2 MdmX PPI 47 and KKLEB tox 0.
Screening CCOc1ccc(-c2cc(C(=O)NCCCn3ccnc3)c3ccccc3n2)cc1 returned HIF-2a inh -151, Peg3 promoter -57, CF NFkB inh 7, ABHD5 PLIN5 PPI 3, Mdm2 MdmX PPI 8 and KKLEB tox 5.
For COc1ccc(OCCCn2cc(/C=C3/C(=N)N4C=C(C)SC4=NC3=O)c3ccccc32)cc1 the results were HIF-2a inh -87, Peg3 promoter 51*, CF NFkB inh 35, ABHD5 PLIN5 PPI -2, Mdm2 MdmX PPI 65*, KKLEB tox -42, Mdm2 MdmX conf 71* and Full FLuc ctr 69*.
`O=C(Nc1cccc(-n2cccn2)c1)C1CCCN(Cc2cc3ccccc3[nH]2)C1` (configuration not stated) gave HIF-2a inh -31, Peg3 promoter -46, CF NFkB inh -7, ABHD5 PLIN5 PPI 1, Mdm2 MdmX PPI 28 and KKLEB tox -13.
`COc1cc([N+](=O)[O-])cc(/C=N/NC(=O)c2cccnc2)c1O` gave HIF-2a inh -4, Peg3 promoter 14, CF NFkB inh -5, ABHD5 PLIN5 PPI -6, Mdm2 MdmX PPI 55*, KKLEB tox -3, Mdm2 MdmX conf 52* and Full FLuc ctr 51*.
Screening O=C(c1cc(-c2ccccc2Cl)nc2ccc(Br)cc12)N1CCN(c2ccccn2)CC1 returned HIF-2a inh 15, Peg3 promoter 92*, CF NFkB inh 3, ABHD5 PLIN5 PPI 5, Mdm2 MdmX PPI 74*, KKLEB tox 8 and Mdm2 MdmX conf 9.
`CCN1CCN(CCCNC(=O)c2ccc3c(c2)N(Cc2ccc(C)cc2)CCS3)CC1` gave HIF-2a inh 11, Peg3 promoter 24, CF NFkB inh 10, ABHD5 PLIN5 PPI 0, Mdm2 MdmX PPI 51*, KKLEB tox -3 and Mdm2 MdmX conf 6.
`COc1ccc(C2c3ccc4ccccc4c3Oc3ncn(CCN(C)C)c(=N)c32)cc1` (configuration not stated) gave HIF-2a inh 10, Peg3 promoter 92*, CF NFkB inh 35, ABHD5 PLIN5 PPI 16, Mdm2 MdmX PPI 91*, KKLEB tox -23, Mdm2 MdmX conf 43* and Full FLuc ctr 64*.
O=C1NC(Cc2ccc(O)cc2)c2nc3ccccc3c(=O)n2-c2ncccc21 (configuration not stated) was read as HIF-2a inh 8, Peg3 promoter -1, CF NFkB inh -9, ABHD5 PLIN5 PPI 3 and KKLEB tox -2.
